Source: PubChem BioAssay (EPA / NIEHS)
Calls of active or inactive are those of the source. How the source made its calls: active means hit-call score of the fitted dose curve at least 0.9, where 1 is the maximum; inactive means score below 0.9.

Experiment: ATG_TAL_CIS: Attagene CIS-FACTORIAL HepG2 Assay for human TAL Basal Promoter (AID 2282966)
Conditions: HepG2 Attagene cis-factorial TAL promoter reporter; actives raise or lower the signal
Procedure: ATG_CIS is a cell-based, multiplexed-readout assay that uses HepG2, a human liver cell line, with measurements taken at 24 hours after chemical dosing in a 24-well plate.ATG_TAL_CIS is one of 52 assay component(s) measured or calculated from the ATG_CIS assay. It is designed to make measurements of mRNA induction, a form of inducible reporter, as detected with fluorescence intensity signals by Reverse transcription polymerase chain reaction (RT-PCR) and Capillary electrophoresis technology.Data from the assay component ATG_TAL_CIS was analyzed into 1 assay endpoint. This assay endpoint, ATG_TAL_CIS, was analyzed with bidirectional fitting relative to DMSO as the negative control and baseline of activity. Using a type of inducible reporter, measures of mRNA for gain or loss-of-signal activity can be used to understand the background control at the transcription factor-level as they relate to the gene . Furthermore, this assay endpoint can be referred to as a secondary readout, because this assay has produced multiple assay endpoints where this one serves a background control function. To generalize the intended target to other relatable targets, this assay endpoint is annotated to the background measurement intended target family, where the subfamily is internal marker.
Human liver HepG2 cells are transiently transfected with multiple reporter transcription units (MRTUs) in 6-well plates using FuGene 6 reagent (Roche; 3 ml FuGene/1 mg DNA). The MRTU constructs are regulated by a cis-regulating element (promoter). […] A major difference between the CIS and TRANS system is that in CIS activities of endogenous TFs are measured, whereas the TRANS assay evaluates changes in activities of exogenous, chimeric NR-Gal4 proteins. […] At the end of 24 hour incubation, total RNA was isolated using TriZol reagent (Invitrogen). The isolated RNA is then reverse-transcribed using oligo(dT) primer and Mo-MLV reverse transcriptase (Invitrogen) with DNAse I (Ambion) treatment for 30 min. The one-tenth of the produced cDNA was amplified by PCR using Taq DNA polymerase (Invitrogen) and two reporter sequence-specific primers. The PCR products were fluorescently labeled by primer extension with 6-arboxyfluorescein (6-FAM) 5'-labeled reporter sequence-specific primer (2 min at 95 C, 20 s at 68 C and 10 min at 72 C) and these products were digested with 5U of HpaI (New England Biolabs) for 2h at 37 C. The fragments were purified using Qiaquick PCR columns (Qiagen), analyzed on an ABI 3130xL genetic analyzer (Applied Biosystems) with peak positions identified by using a set of X-rhodamine (ROX)-labeled MapMarker1000 molecular weight standards (BioVentures). The raw capillary electrophoresis data was processed using Attagraph software (Attagene).

Structure (SMILES)	outcome	AC50
CCOC(=O)c1ccc(N(C)C)cc1	inactive	
O=CC1CC1	inactive	
CCCCCCCCCCC=CC#N	inactive	
CCCC(=O)OCc1ccccc1	inactive	
COc1ccc(-c2coc3cc(O)ccc3c2=O)cc1	inactive	
NNC(=O)c1cccc(C(=O)NN)c1	inactive	
COc1ccc(NC(C)=O)cc1N	inactive	
Cc1ccc2c(c1)C(=O)c1ccccc1C2=O	inactive	
[Cl][Nd]([Cl])[Cl]	inactive	
Nc1ccc(-c2ccc(F)cc2)cc1	inactive	
CNC(=S)NN	inactive	
Cc1cc(C)c(C)c(O)c1	inactive	
c1cc(N(CC2CO2)CC2CO2)ccc1OCC1CO1 (stereo not given)	inactive	
COCC(C)N (stereo not given)	inactive	
O=C(Cl)c1cc(C(=O)Cl)cc(C(=O)Cl)c1	inactive	
C=C[Si](OC(C)=O)(OC(C)=O)OC(C)=O	inactive	
Cc1cc(C)c(C)c(C)c1	inactive	
CCN(CC)c1ccc(C(=O)c2ccccc2C(=O)O)c(O)c1	inactive	
CCOCC(=O)O	inactive	
C=CC(=O)OCCOC1C2CCC1C1CC=CC12 (stereo not given)	inactive	

Structure (SMILES)	outcome	AC50
CCCCCC/C=C/C=O	inactive	
O=C(/C=C/C=C/c1ccc2c(c1)OCO2)N1CCCCC1		100 µM (active)
CCCCCCCC(C)=O	inactive	
CC(C)CCCC(C)CC=O (stereo not given)	inactive	
O=C1CCCCCCCCCCC(=O)OCCO1	inactive	
CCC(Cc1ccccc1)(C(=O)c1ccc(N2CCOCC2)cc1)N(C)C (stereo not given)		23.5 µM (active)
FC(F)=C(F)OC(F)(F)C(F)(F)C(F)(F)F	inactive	
CC1(C)O[C@@H]2C[C@H]3[C@@H]4C[C@H](F)C5=CC(=O)C=C[C@]5(C)[C@@]4(F)[C@@H](O)C[C@]3(C)[C@]2(C(=O)CO)O1	inactive	
O=C(c1ccccc1)C1CCC1	inactive	
CC(C)(C)c1ccc(OC(=O)c2ccccc2O)cc1	inactive	
CCCCCCCC/C=C\CCCCCCCC(=O)OCCO	inactive	
CCCCC(CC)COCC1CO1 (stereo not given)	inactive	
COC(=O)c1ccccc1OC	inactive	
C=C(C)CCO	inactive	
CC(=O)[C@@]1(O)CC[C@H]2[C@@H]3C[C@H](C)C4=CC(=O)C=C[C@]4(C)[C@@]3(F)[C@@H](O)C[C@@]21C	inactive	
Cc1ccc(C(C)(C)C)cc1	inactive	
Nc1ncn([C@@H]2O[C@H](CO)[C@@H](O)[C@H]2O)c(=O)n1	inactive	
Cn1c(=O)[nH]c2ncn(C)c2c1=O	inactive	
CC(=O)Nc1ccc2c(c1)Cc1cc(NC(C)=O)ccc1-2	inactive	
Nc1ccc(Cl)cc1Cl	inactive	
